{
  "source": "paper PMC5540273",
  "about": "(PLoS ONE, 2017);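 note: KINOMEscan kinase panel screen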",
  "data": [
    {"system": "CDK7", "details": "concentration: 1 μM, replicates: in singlicate; n = 1", "units": {"%Inh": "%"}, "values": [
      {"smiles": "CC(C)c1nc(-c2cccc(NS(=O)(=O)c3c(F)cccc3F)c2F)c(-c2ccnc(Nc3ccc(N4CCOCC4)nc3)n2)s1", "note": "[GSK2008607]", "%Inh": 93.1},
      {"smiles": "COCCOCCOc1cc2ncc3c4ccc(C#N)cc4[nH]c3c2cc1OC", "%Inh": 99.7},
      {"smiles": "Fc1ccc(-c2ncn(C3CCNCC3)c2-c2ccnc(Oc3ccc(-c4ccccc4)cc3)n2)cc1", "note": "[SB-245391]", "%Inh": 41},
      {"smiles": "c1ccc(-c2cnc3nccnn23)cc1", "note": "[AH20685]", "%Inh": 0},
      {"smiles": "COc1cccc(-c2ccc3c(NC(=O)C4CC4)n[nH]c3n2)c1", "note": "[SB-710903]", "%Inh": 0}
    ]}
  ]
}
